The text below walks through data of the antibiotic and cytotoxicity screens of Wong et al. (2023).

The campaign covered roughly 39,000 compounds. About 3,300 (8.5%) were called active. The sample as a whole holds a higher share of actives than the screen did.

In the assay the test system is HepG2. Description: cytotoxicity call (relative viability < 0.9). The note with it: 10 µM.
`Cc1ccccc1S(=O)(=O)N1C[C@@H](O)COC[C@@H]2O[C@@H](CC(=O)N3CCOCC3)CC[C@H]21`: the cytotoxicity call is “inactive”.
Turning to `C[C@H]1CN([C@@H](C)CO)C(=O)c2cc(-c3ccc(C#N)cc3)cnc2O[C@@H]1CN(C)C(=O)Nc1ccc(C(F)(F)F)cc1`, the cytotoxicity call was “inactive”.
The entry for `C[C@@H]1CN([C@H](C)CO)C(=O)c2cccc(NC(=O)Nc3ccc(F)cc3)c2O[C@H]1CN(C)Cc1ccc(-c2ccccc2)cc1` is “active”; for `COc1ccc(S(=O)(=O)Nc2ccc3c(c2)C(=O)N([C@@H](C)CO)C[C@H](C)[C@@H](CN(C)Cc2ccccc2)OCCCC[C@@H](C)O3)cc1` it is “inactive”.
The entry for `C[C@H]1CN([C@@H](C)CO)C(=O)c2cccc(NC(=O)Nc3ccc(C(F)(F)F)cc3)c2O[C@@H]1CN(C)C(=O)Nc1cccc2ccccc12` is “active”.
The entry for `NS(=O)(=O)c1ccc(CCn2ccn(CC(=O)NCCC3=CCCCC3)c(=O)c2=O)cc1` is “inactive”; for `CN1CCN(C(=O)C[C@H]2CC[C@H]3[C@@H](COC[C@H](O)CN3Cc3ccc(Oc4ccccc4)cc3)O2)CC1` it is “inactive”; for `C[C@H]1CN([C@@H](C)CO)C(=O)c2cccc(NC(=O)Nc3ccc(C(F)(F)F)cc3)c2O[C@H]1CN(C)C(=O)Nc1ccc(C(F)(F)F)cc1` it is “inactive”.
As for `C[C@@H]1CN([C@H](C)CO)C(=O)c2cc(NS(=O)(=O)c3cn(C)cn3)ccc2O[C@@H]1CN(C)S(C)(=O)=O`, the cytotoxicity call is “inactive”.
Then `C[C@H]1CN([C@@H](C)CO)C(=O)c2cccc(NC(=O)Nc3cccc4ccccc34)c2O[C@H]1CN(C)C(=O)NC1CCCCC1`, with “inactive”.
Then `C[C@@H]1CN([C@@H](C)CO)C(=O)c2cc(NC(=O)Cc3cn(C)c4ccccc34)ccc2O[C@@H]1CN(C)C(=O)Nc1ccc(C(F)(F)F)cc1`, with “inactive”.
Then `C[C@H](CO)N1C[C@H](C)[C@@H](CN(C)C(=O)c2ccc3c(c2)OCO3)Oc2ncc(C3=CCCC3)cc2C1=O`, with “inactive”.
On to `C[C@@H]1CN([C@@H](C)CO)C(=O)c2cccc(NS(=O)(=O)c3ccc(Cl)cc3)c2O[C@H]1CN(C)Cc1ccc(C(=O)Nc2ccccc2N)cc1`, for which the cytotoxicity call is “inactive”.
The entry for `COC(=O)CCCCCCC(=O)Nc1ccc([C@H]2O[C@H](CSc3nc(-c4ccccc4)c(-c4ccccc4)o3)C[C@H](c3ccc(NC(=O)CCCCCCC(=O)OC)cc3)O2)cc1` is “inactive”.
For the molecule `C[C@@H]1CCCCO[C@H](CN(C)C(=O)C2CCCCC2)[C@H](C)CN([C@@H](C)CO)C(=O)c2cc(NC(=O)Cc3ccccc3)ccc2O1`, the cytotoxicity call is “inactive”.
The entry for `O=C(C[C@H]1CC[C@@H]2[C@H](COC[C@H](O)CN2C(=O)Nc2ccc(Cl)c(Cl)c2)O1)NCc1ccc(Cl)c(Cl)c1` is “active”.
For the molecule `CCOC(=O)OC[C@@H]1[C@@H]2NC(=O)N(C)[C@@]1(COC(=O)NCCCCCC(=O)NO)Oc1ccccc12`, the cytotoxicity call was “inactive”.
`CO[C@H](CN(C)C(=O)C1CCOCC1)[C@@H](C)CN(C(=O)Nc1ccc(C(F)(F)F)cc1)[C@H](C)CO`: the cytotoxicity call is “inactive”.
Turning to `O=C(CCCCC(=O)N/N=C/[C@H](O)[C@@H](O)[C@H](O)[C@H](O)CO)NO`, the cytotoxicity call was “inactive”.
The entry for `COC12C(COC(N)=O)C3=C(C(=O)C(C)=C(N)C3=O)N1CC1NC12` (stereo unspecified) is “active”; for `CC(=O)N[C@H]1[C@H](O/N=[N+](\[O-])N2CCCC2)O[C@H](CO)[C@@H](O)[C@@H]1O` it is “inactive”.
